# This is one part of a sample in which hits are shown more often than they occur.
# AmpC no deterg – inhibitors of E. coli AmpC beta-lactamase without detergent; P00811; AmpC nitrocefin hydrolysis, absorbance 480 nm, 0.0001% Triton; Potency, µM (series often up to 57.1 µM), most hits filed as inhibitors; 0.52% of 330,000 active; note: nearly all actives have a fitted effect of over 20% in size
#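 AmpC (5.3 nM in the dispensed reagent) in 20 mM phosphate pH 7.0 with 0.01% (detergent screen) or 0.0001% Triton X-100 was preincubated with compounds for 15 min at room temperature. Nitrocefin was then added from an 800 uM solution, and hydrolysis was followed at 480 nm.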
# Cycloheximide cs – counter-screen for Shiga toxin inhibitors: cycloheximide protein synthesis inhibition. cell reporter, cycloheximide protein synthesis inhibition counterscreen. max response, %. 12% of 300,000 active. AID 2314; in the data active = max response mostly above about 13%, no sharp cut-off; inactive = mostly below about 14%; note: read at 38.3 µM for the half of the compounds with a filed dose
# Shiga toxin inh – Shiga toxin inhibition | Vero cells, Shiga toxin protein synthesis inhibition reporter | inhibition, % at 38.7 µM | 9.2% of 290,000 active | AID 2315; in the data active = inhibition mostly above about 28%, no sharp cut-off; inactive = mostly below about 43%
# AMA1 RON2 block – inhibitors of Plasmodium falciparum AMA1-RON2 interaction | Potency, µM (top dose mostly 58.2 µM), hits mostly inhibitors | 0.2% of 360,000 active | AID 720542 | AlphaScreen AMA1-biotinylated RON2 peptide binding; note: nearly all actives have a fitted effect of over 45% in size
#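 AMA1 (3D7) with his tag at 25 nM final met compounds first, then biotinylated RON2 peptide at 25 nM; detection used donor plus acceptor beads, 10 µg/mL apiece, read by AlphaScreen after 30 min at room temperature.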
# AmpC inh detg – inhibitors of E. coli AmpC beta-lactamase with detergent; P00811; AmpC hydrolysis of nitrocefin, absorbance 480 nm, 0.01% Triton; Potency, µM (series often up to 114 µM), usual class: inhibitors; 0.041% of 370,000 active; note: nearly all actives have a fitted effect of over 25% in size
#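 AmpC (5.3 nM in the dispensed reagent) in 20 mM phosphate pH 7.0 with 0.01% (detergent screen) or 0.0001% Triton X-100 was preincubated with compounds for 15 min at room temperature. Nitrocefin was then added from an 800 uM solution, and hydrolysis was followed at 480 nm.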
# SARS PLpro yeast – SARS-CoV PLP inhibition in yeast; S. cerevisiae expressing SARS-CoV PLpro, growth rescue; AID 485353; Potency, µM (series often up to 32.9 µM), actives largely listed as activators; 0.19% of 330,000 active; calls by dose curve; note: nearly all actives have a fitted effect of over 55% in size
# Numbers stand for hits; i = inactive; ? = inconclusive; nt = no result given. Unless noted, calls come from the whole dose curve; as a rule, active = well fitted curve in the direction sought with a large enough effect; inconclusive = small, poorly fitted or top-dose-only effect, or another doubt; inactive = no such curve, though single readings can be large; an effect the other way counts as inactive or inconclusive.
SMILES,AmpC no deterg,Cycloheximide cs,Shiga toxin inh,AMA1 RON2 block,AmpC inh detg,SARS PLpro yeast
COc1ccc(C(=O)NCCc2ccc(F)cc2)cc1OC,i,26.6,i,i,i,i
Clc1ccc(Nc2nc3ccccc3n3nnnc23)cc1,i,i,i,i,i,i
CC1CCCCN1C(=O)CSc1nnc(-c2ccccc2F)o1 (centres undefined),i,35.0,94.2,i,i,i
COc1cc(O)c(C(CCN2CCN(c3ccccc3)CC2)c2ccc3c(c2)OCO3)c(OC)c1 (centres undefined),i,i,i,16µM,i,i
Cc1ccc(S(=O)(=O)N2CCCCC2CCNC(=O)C(=O)NCc2cccnc2)cc1 (centres undefined),i,nt,nt,i,i,i
Cc1ccc(NC(=O)c2cc(S(=O)(=O)N3CCOCC3)cn2C)c(C)c1,i,i,i,i,?,i
CCN(CC)S(=O)(=O)c1ccc2c(c1)N(CC(=O)Nc1c(C)cc(C)cc1C)C(=O)CS2,nt,nt,nt,nt,i,nt

# Compound activity: PubChem BioAssay, National Center for Advancing Translational Sciences (NCATS)
